ChEMBL document CHEMBL4513216, “Probing the Open Global Health Chemical Diversity Library for Multistage-Active Starting Points for Next-Generation Antimalarials” (ACS Infect Dis, 2020)
In all, about 69,000 compounds went through this assay and about 8,600 (12%) showed an effect of 50% or more. This excerpt belongs to a sample that is enriched for strong results.

Test system: Plasmodium berghei
Assay: Screen against P. berghei liver stage (PbLuc), transformed with Luciferase, at 10uM
Assay type: functional, HepG2
Settings: tested at 10 uM

Going from `NC(=O)c1nnn(-c2ccc(Cl)cc2)n1` to `CC(C)(C(N)=O)N1CCN(C(=O)c2ccn(-c3cccc(Cl)c3)n2)CC1`, the INHIBITION rises from -27.1% to -14.6%.

Compared with `CCCc1nc(N2CC[C@@H](c3ccc4c(c3)OCO4)[C@H](O)C2)no1`, `O[C@@H]1CN(c2nc3ccccc3o2)CC[C@H]1c1ccc2c(c1)OCO2` is higher in INHIBITION: 19.4% for the first, 39.3% for the second.

Compared with `CC(C)c1cc(C(=O)N2CC[C@@H](c3ccc4c(c3)OCO4)[C@H](O)C2)[nH]n1`, `CCc1cc(C(=O)N2CC[C@@H](c3ccc4c(c3)OCO4)[C@H](O)C2)[nH]n1` is lower in INHIBITION: 15.6% for the first, -5.22% for the second.

Going from `O[C@@H]1CN(c2cnc3ccccc3n2)CC[C@H]1c1ccc2c(c1)OCO2` to `O[C@@H]1CN(c2nc3ccccc3s2)CC[C@H]1c1ccc2c(c1)OCO2`, the INHIBITION rises from 60.1% to 68.1%.

First: CC(C(=O)NCC(C)(C)c1ccc2c(c1)OCO2)n1ccnc1 (stereo not drawn)
Second: CC(Cn1ccnc1)NC(=O)NCc1ccc2c(c1)OCCO2 (stereo not drawn)
The INHIBITION of the first is higher: 29.8% for the first, -9.76% for the second.

First: CCc1ccc(C(=O)N2CCC(c3nncn3CC)CC2)s1
Second: Cc1cc(C)n(C2CCCN(C(=O)CCCc3ccccn3)C2)n1 (stereo not drawn)
The INHIBITION of the first is lower: 9.14% for the first, 16.9% for the second.

Going from `Cc1nnc([C@@]23CCO[C@@H]2CCN(Cc2scnc2C)C3)o1` to `Cc1cnc(N2CC3(CCN(Cc4cccnc4)C3)C2)nc1`, the INHIBITION rises from 10.4% to 27.2%.

Going from `COc1coc(C(=O)Nc2nc(C)cs2)cc1=O` to `COc1ccnc(NC(=O)c2cscc2C)c1`, the INHIBITION falls from 5.03% to -28.3%.

Going from `CC(C)Oc1ncccc1CNC(=O)c1ccccn1` to `Cc1ccccc1CNC(=O)c1ccccc1-n1cnc(CN)c1`, the INHIBITION rises from -48.4% to 33.7%.

First: CN(C)c1cc(NCc2cnc3n2CCN(CC2CC2)CC3)ncn1
Second: COCCN1CCc2ncc(CNc3cc(N(C)C)ncn3)n2CC1
The INHIBITION of the first is lower: 17.2% for the first, 54.1% for the second.

Compared with `CN1CCc2ncc(CNc3cc(N(C)C)ncn3)n2CC1`, `Cc1cc(-c2cnc(N3CCN(C)CC3)nc2C(C)C)on1` is higher in INHIBITION: 21.6% for the first, 47.95% for the second.

Compared with `Cc1nn(C)c(C)c1C1CCCN1C(=O)CCNS(C)(=O)=O` (stereo not drawn), `Cc1nn(C)c(C)c1C1CCCN1CC(=O)N(C)c1nccs1` (stereo not drawn) is higher in INHIBITION: -37.7% for the first, 5.91% for the second.

First: Cc1ccsc1-c1nccn1CCN1CCCOC1=O
Second: CN(C)C(=O)[C@@H]1C[C@@H]2[C@@H](CCN2Cc2nccs2)O1
The INHIBITION of the first is lower: 20.8% for the first, 44.5% for the second.

Going from `Cc1cc(CCC(=O)Nc2nncs2)nc(C2CCCN2)n1` (stereo not drawn) to `Cc1cc(-c2cnn(CCNC(=O)c3snnc3C)c2C2CC2)on1`, the INHIBITION rises from 5.11% to 21.9%.

Going from `CN(C)c1ncccc1C(=O)N1CCCC1Cn1cccn1` (stereo not drawn) to `Nc1cc(C(=O)N2C[C@@H]3CC[C@H]2CN(Cc2cccnc2)C3)ccn1`, the INHIBITION rises from -21.5% to 4.64%.

First: Cc1cccc(CN2CC3(CCN(C(N)=O)CC3)OCC2=O)n1
Second: COc1cccc(CN2CCC3(CC2)CCN(c2ncc(C)cn2)C3)c1
The INHIBITION of the first is lower: 7.53% for the first, 65.9% for the second.

First: N#Cc1ccc(NCCCN2C(=O)COc3ccccc32)nc1
Second: N#Cc1cnc(NCCCN2C(=O)COc3ccccc32)c(Cl)c1
The INHIBITION of the first is higher: 15.3% for the first, -66.9% for the second.

Going from `N#Cc1c(Cl)nsc1NCCCN1C(=O)COc2ccccc21` to `CC1Cc2ccccc2N1C(=O)Cn1nc(-c2cccs2)ccc1=O` (stereo not drawn), the INHIBITION falls from 62.4% to 44.3%.

Compared with `Cc1nnc2n1CCN(C(=O)c1ccn(-c3cccc(F)c3)n1)C2`, `CC1CCCCN1CCNC(=O)c1ccn(-c2ccccc2)n1` (stereo not drawn) is higher in INHIBITION: -1.15% for the first, 7.12% for the second.

First: COc1ccc(Cl)cc1CCNC(=O)NCc1cnn(C)c1C
Second: COc1ccc(Cl)cc1C(=O)N1CCCC(c2cc(C)[nH]n2)C1 (stereo not drawn)
The INHIBITION of the first is lower: -9.35% for the first, -2.53% for the second.

First: Cc1cscc1C(=O)Nc1cc(CSCCO)ccn1
Second: O=C(Nc1cc(CSCCO)ccn1)c1ccc(Cl)o1
The INHIBITION of the first is higher: 52.2% for the first, 38.3% for the second.

Compared with `COc1ccccc1CCNS(=O)(=O)N1CCOCC1`, `O=S(=O)(NCCc1ccccc1F)N1CCOCC1` is higher in INHIBITION: 8.38% for the first, 53.8% for the second.

Going from `O=S(=O)(NCCc1cn2ccccc2n1)N1CCOCC1` to `O=S(=O)(NCCc1ccccc1C(F)(F)F)N1CCOCC1`, the INHIBITION rises from 1.74% to 24.3%.

Going from `COc1ccccc1OCCNS(=O)(=O)N1CCOCC1` to `CCC(NS(=O)(=O)N1CCOCC1)c1ccccc1OC` (stereo not drawn), the INHIBITION falls from 58.4% to 4.41%.

First: CCNc1nc(-c2cccnc2)c(-c2ccnc(N3CCOCC3)n2)s1
Second: Nc1nc2c(c(NCC(c3cccnc3)N3CCOCC3)n1)CCNC2 (stereo not drawn)
The INHIBITION of the first is higher: 39.7% for the first, 23.1% for the second.

Compared with `CS(=O)(=O)N[C@@H]1CN(Cc2ccc3ncccc3c2)C[C@H]1O`, `Cc1ccc(C(=O)NC2CCOc3ccccc32)cc1S(C)(=O)=O` (stereo not drawn) is lower in INHIBITION: 23.9% for the first, 16.2% for the second.

Compared with `N#Cc1c(N)nc2c(c1-c1cnc(N3CCCC3)nc1)COCC2`, `Cc1cnc(CC2COCCN(C(=O)CN3CCCCC3)C2)cn1` (stereo not drawn) is higher in INHIBITION: -10.7% for the first, 30.4% for the second.

Going from `Cc1cccc(C)c1OCC(C)Nc1nc(N)nc2c1CCNC2` (stereo not drawn) to `Cc1cccnc1CC(C)Nc1nc(N)nc2c1CCNC2` (stereo not drawn), the INHIBITION rises from 42.6% to 65.7%.

Going from `CCOCCNC(=O)c1ccn(S(=O)(=O)c2ccc(C)cc2)c1` to `CCNC(=O)CNC(=O)c1ccn(S(=O)(=O)c2ccc(C)cc2)c1`, the INHIBITION falls from 13.5% to 2.69%.

Compared with `Cc1ccc(S(=O)(=O)n2ccc(C(=O)NCC(F)(F)F)c2)cc1`, `O=C(COCC(F)(F)F)NS(=O)(=O)c1ccc2c(c1)OCCCO2` is higher in INHIBITION: 53.8% for the first, 63.5% for the second.

Going from `Cc1cc(C(=O)NCCN2CCCC(C)C2)nn1C(C)(C)C` (stereo not drawn) to `Cc1cc(C(=O)NCCN2CCC(C)CC2)nn1C(C)(C)C`, the INHIBITION rises from -5.26% to 36.8%.

Compared with `Cc1cc(C(=O)NCCN2CCCCC2)nn1C(C)(C)C`, `Cc1cc(C(=O)NCCN2CCCCCC2)nn1C(C)(C)C` is higher in INHIBITION: -22.3% for the first, 76.6% for the second.

Going from `Cc1cc(C(=O)NCCN2CCCCC2C)nn1C(C)(C)C` (stereo not drawn) to `CCCn1cc(C(=O)NCCC(=O)NC2CCCCC2)c(C)n1`, the INHIBITION falls from 52.7% to -5.12%.

First: COCCc1noc(CN2CCCCC2Cn2cncn2)n1 (stereo not drawn)
Second: CN(Cc1nc(-c2ccoc2)no1)C1CCCN(c2cccnn2)C1 (stereo not drawn)
The INHIBITION of the first is higher: 10.675% for the first, 7.12% for the second.

Compared with `COCC1CN(Cc2ccc(C)o2)Cc2cn(C)nc21` (stereo not drawn), `Cc1cc(C)n(C(=O)c2cn(C)nc2S(=O)(=O)N2CCSCC2)n1` is higher in INHIBITION: 29.7% for the first, 56.5% for the second.

Compared with `CCCC(=O)NCCc1nc(N(C)C)ncc1-c1ccncc1`, `Cc1cc(-c2cnc(N(C)C)nc2C2CCCCN2C(=O)C2CC2)on1` (stereo not drawn) is lower in INHIBITION: 1.2% for the first, -11.59% for the second.

Compared with `CNC(=O)[C@@H]1CC[C@@H]2[C@@H](CCN2Cc2ccccc2F)O1`, `CC(C)C(=O)N1CCCc2c(cnn2-c2ccccc2)C1` is higher in INHIBITION: 0.804% for the first, 9.05% for the second.

Compared with `COc1cccc(CN2CCC3(CC2)CCN(c2ncccn2)C3)c1`, `COc1cccc(CN2CCC3(CC2)CCN(c2ncc(F)cn2)C3)c1` is higher in INHIBITION: 11.3% for the first, 40.8% for the second.

Going from `Fc1ccc(CN2CCC3(CC2)CCN(c2ncccn2)CC3)cc1` to `COc1ccc(CN2CCC3(CC2)CCN(c2ncccn2)CC3)cc1`, the INHIBITION rises from 56.7% to 67.7%.

Compared with `Fc1ccc(CN2CCC3(CC2)CCN(Cc2nccs2)CC3)cc1`, `c1cnc(N2CCC3(CCN(Cc4ccncc4)CC3)CC2)nc1` is lower in INHIBITION: 42.6% for the first, 21.6% for the second.

Going from `COc1cccc(CN2CCC3(CCN(c4ncc(C)cn4)CC3)C2)c1` to `COc1cccc(CN2CCC3(CCN(c4ncc(F)cn4)CC3)C2)c1`, the INHIBITION rises from 31.9% to 46.7%.

Going from `c1cnc(N2CC3(CCN(Cc4cccnc4)C3)C2)nc1` to `c1cnc(N2CCC3(CCN(Cc4cccnc4)CC3)CC2)nc1`, the INHIBITION rises from 13.7% to 61.4%.

First: COc1nccnc1N1CCC2(CC1)C(=O)N(C)c1ccccc12
Second: COc1ncccc1CN1CCn2c(C(=O)N3CCCC3)cnc2C1
The INHIBITION of the first is lower: -55% for the first, 7.24% for the second.

Compared with `COc1ccc(CNCc2c(C(C)C)nn(C)c2OC)cn1`, `Cc1cc(-c2cnc(N3CCSCC3)nc2C(C)C)on1` is higher in INHIBITION: 27.8% for the first, 50.8% for the second.

Compared with `CC(C)Cn1cc(C(=O)NC2CCS(=O)(=O)C2)c2ccccc2c1=O` (stereo not drawn), `CCNc1c(NC(=O)NC(C)C)c(=O)oc2ccccc12` is higher in INHIBITION: 28.6% for the first, 40.3% for the second.

Going from `Cc1nc[nH]c1CN1CCN(C2CCOCC2)CC(C(N)=O)C1` (stereo not drawn) to `O=C(O)C1(Oc2ccc(Cl)cc2)CCN(C2CCOCC2)CC1`, the INHIBITION rises from 7.52% to 24.7%.

Compared with `Cn1nnc(NCc2ccc(-c3ccc(Br)cc3)o2)n1`, `N#CC1(NC(=O)c2ccc(-c3nc(C4CC4)n[nH]3)cc2)CCSC1` (stereo not drawn) is higher in INHIBITION: 0.868% for the first, 22% for the second.

Going from `O=C(COC1CCCCC1)NS(=O)(=O)c1ccc2c(c1)OCCCO2` to `O=C(COC1CCCC1)NS(=O)(=O)c1ccc2c(c1)OCCCO2`, the INHIBITION falls from 10% to 8.64%.

Going from `CCCOCC(=O)NS(=O)(=O)c1ccc2c(c1)OCCO2` to `CCCOCC(=O)NS(=O)(=O)c1ccc2c(c1)OCCCO2`, the INHIBITION rises from 18.2% to 51.6%.

First: COCCCC(=O)NS(=O)(=O)c1ccc2c(c1)OCCCO2
Second: CCn1cc(C(=O)n2nc(C)cc2C)c(S(=O)(=O)N2CCCCC2)n1
The INHIBITION of the first is higher: 38.6% for the first, 29.7% for the second.

Compared with `CCCn1cc(C(=O)n2nc(C)cc2C)c(S(=O)(=O)N2CCSCC2)n1`, `CCCn1cc(C(=O)NC2CCN(CC(=O)NC3CC3)CC2)c(C)n1` is higher in INHIBITION: 0% for the first, 39.4% for the second.

First: Cc1cc(-c2cnc(N3CCC(C(N)=O)CC3)nc2C(C)C)on1
Second: Cc1cc(-c2cnc(N3CCC(O)CC3)nc2C(C)C)on1
The INHIBITION of the first is higher: 77.1% for the first, 59.4% for the second.

Going from `Cc1cc(C(=O)NC2CCC3(CCC(=O)N3CC3CC3)CC2)no1` (stereo not drawn) to `CCCn1cc(C(=O)NCC(=O)NC2CC2)c(C)n1`, the INHIBITION rises from -1.12% to 60.3%.

First: COc1ccc(C(C#N)NC(=O)Cc2ccc(F)c(F)c2)c(OC)c1 (stereo not drawn)
Second: CCc1noc(CN(CC)Cc2cc3ccc(F)cc3[nH]c2=O)n1
The INHIBITION of the first is higher: 17.7% for the first, -52.7% for the second.
